Records with an inconclusive call do not appear. A number with no mark means an inactive call. Active and inactive are the calls of the source. Calls follow the shape of the full dose curve.
Assay: p53 small molecule agonists, cell-based qHTS assay with rat liver microsomes: qHTS cell viability counter screen (AID 1963580); also: nearly all actives have a fitted effect of over 45% in size
Conditions: p53RE-bla HCT-116 + rat microsomes, ATP viability, 16 h; series mostly up to 66 µM; activity change, negative = cytotoxicity: at the top concentration
Text: National Center for Advancing Translational Sciences [NCATS]
Division of Preclinical Innovation [DPI]
U.S. Environmental Protection Agency [EPA]
National Institutes of Environmental Health Sciences [NIEHS]
National Toxicology Program [NTP]
U.S. Food and Drug Administration [FDA]
p53, a tumor suppressor protein, is activated following cellular insult, including DNA damage and other cellular stresses. The activation of p53 regulates cell fate by inducing DNA repair, cell cycle arrest, apoptosis, or cellular senescence. The activation of p53, therefore, is a good indicator of DNA damage and other cellular stresses. The CellSensor p53RE-bla HCT-116 cell line contains a stably integrated beta-lactamase reporter gene under control of the p53 response elements. The activation of the reporter gene under culture conditions can be detected by fluorescence intensity. This cell line was used to screen the Tox21 10K compound library in the condition of presence of rat liver microsomes and to identify agonists that activate the p53 signaling pathway after in vitro metabolic activation (Ooka et al., Archive of Toxicology 96:1975-1987, 2022). The cytotoxicity of the Tox21 compound library against the p53 RE-bla HCT-116 cell line was tested in parallel by measuring the intra cellular ATP content in the same wells.
Tox21 Assay Protocol Summary:
The p53RE-bla cells were dispensed at 4,000cells/3ul/well in 1536-well black-clear bottom plates. After the assay plates were incubated at 37 C, 5% CO2 incubator for 5 hours, 23 nL of compounds dissolved in DMSO, positive controls or DMSO only was transferred to the assay plate. Following compound addition, 3 uL of rat liver microsomes (Molecular Toxicology, Boone, NC) at final concentration of 0.5 mg/mL and 1uL of B-Nicotinamide adenine dinucleotide 2'-phosphate (NADPH) at final concentration of 0.5 mg/mL were transferred to the assay plate. The plates were incubated at 37 C for 16 hours. 1 uL of LiveBLAzer detection mixture was added to each well and the plates were incubated at room temperature in the dark for 2 h. Fluorescence intensity at 460 and 530 nm emission and 405 nm excitation were measured by an Envision plate reader. For cell viability readout that measures cytotoxicity, 4 ul/well of CellTiter-Glo reagent was added into the assay plates using a Flying Reagent Dispenser. After 30 min incubation at room temperature, the luminescence intensity in the plates was measured using a ViewLux plate reader.
% is scaled to controls: 0 for no effect and ±100 for the full control effect; potency is read from the fitted curve at half-maximal effect.

| SMILES | activity change, negative = cytotoxicity | Potency |
| --- | --- | --- |
| CCCCC(CC)COS(=O)(=O)O (stereo not given) | 3.76% | – |
| O=C1NCCN1 | 3.46% | – |
| CNc1ncnc2nc[nH]c12 | -12.3% | – |
| COc1cc2c(cc1OC)-c1cc(=Nc3c(C)cc(C)cc3C)n(C)c(=O)n1CC2 | -7.68% [at 30.3 µM] | – |
| Brc1ccccc1-c1ccccc1 | 20.8% | – |
| CCCCOC(=O)c1ccccc1C(=O)OCC(CC)CCCC (stereo not given) | 2.15% | – |
| Cc1cc(C(C#N)c2ccc(Cl)cc2)c(Cl)cc1NC(=O)c1cc(I)cc(I)c1O (stereo not given) | -8.17% [at 30.3 µM] | – |
| CN1CCN(C(=O)C2CCCCC2)CC1 | -8.78% [at 30.3 µM] | – |
| COc1ccc(S(=O)(=O)Nc2nnc(CC(C)C)s2)cc1 | 1.35% [at 30.3 µM] | – |
| On1ccccc1=S | – | 718 nM (active) |
| Nc1cccc(O)c1 | -0.0218% | – |
| Cc1c(N)cccc1N | 1.03% | – |
| CCN(CC)CCOC(=O)C(c1ccccc1)C1CCCCC1 (stereo not given) | -6.45% [at 30.3 µM] | – |
| CC(=O)N[C@@H](CCC(=O)O)C(=O)O | -0.869% [at 30.3 µM] | – |
| CCOc1ccccc1OCCN[C@H](C)Cc1ccc(OC)c(S(N)(=O)=O)c1 | 5.68% [at 30.3 µM] | – |
| O=C(NOCC1CC1)c1ccc(F)c(F)c1Nc1ccc(I)cc1Cl | -11.6% [at 30.3 µM] | – |
| c1cc(OCC2CO2)cc(OCC2CO2)c1 (stereo not given) | -0.0449% | – |
| CC(C)CO | -1.04% | – |
| Cc1ccc(C)c([N+](=O)[O-])c1 | -2.23% | – |
| CC(=O)N(CC(O)CO)c1c(I)c(C(=O)NCCO)c(I)c(C(=O)NCC(O)CO)c1I (stereo not given) | -5.52% [at 30.3 µM] | – |

| SMILES | activity change, negative = cytotoxicity | Potency |
| --- | --- | --- |
| O=C(O)c1ccc(O)c(O)c1 | -0.471% | – |
| C=C(C)C(=O)OC | 1.96% | – |
| CCN(CC)c1ccc2c(c1)Oc1cc(N(CC)CC)ccc1C21OC(=O)c2ccccc21 | -9.55% [at 30.3 µM] | – |
| N#Cc1ccccc1O | -19.3% | – |
| CC(C)[C@H]1CC[C@H](C)C[C@@H]1O | -0.963% | – |
| CC(=O)SCc1ccco1 | 0.199% | – |
| OC[C@H]1O[C@@H](n2cnc3c(=S)nc[nH]c32)[C@H](O)[C@@H]1O | -13.1% [at 30.3 µM] | – |
| CC(=O)OCCC(C)CC(C)(C)C (stereo not given) | 12.7% | – |
| CN(C)C(=O)NC1(c2ccccc2)CCN(CC[C@@]2(c3ccc(F)c(F)c3)CN(C(=O)c3ccccc3)CCO2)CC1 | -6.03% | – |
| Oc1ccc(-c2ccccc2)c(Cl)c1 | 3.49% | – |
| C=C(C)C(=O)OCCOCCOCCOCCOC(=O)C(=C)C | -2.56% | – |
| CCOCN(C(=O)CS(=O)(=O)O)c1c(C)cccc1CC | -1.7% | – |
| O=C(c1ccccc1)c1ccc(O)cc1O | -0.512% | – |
| CC(C)(C)CC(C)(C)c1ccc(O)c(Cc2ccc(Cl)cc2Cl)c1 | 1.27% [at 30.3 µM] | – |
| Cc1cccc(C)c1NC(=O)CN1CCN(CCCC(c2ccc(F)cc2)c2ccc(F)cc2)CC1 | -3.92% [at 30.3 µM] | – |
| CCCCN(CCCC)CCC(O)c1cc2c(Cl)cc(Cl)cc2c2cc(C(F)(F)F)ccc12 (stereo not given) | -1.46% [at 30.3 µM] | – |
| O=C(CCCN1CCN(c2ccc(F)cc2)CC1)NC1c2ccccc2CSc2ccccc21 (stereo not given) | -8.92% [at 30.3 µM] | – |
| CCOc1ccc(O)cc1 | 1.42% | – |
| CC(CN(CCN(CC(C)OCCO)CC(C)OCCO)CC(C)OCCO)OCCO (stereo not given) | -1.92% | – |
| Cc1ccc(C(=O)O)cc1[N+](=O)[O-] | -0.156% | – |

— PubChem BioAssay (Tox21)
